The text below walks through data of PubChem BioAssay (NCATS).

Structures are written as SMILES. Where “and” joins values, the source holds several entries; their conditions need not be identical. Identical values can stand only once. Results filed as inconclusive are left out. Calls of active or inactive are those of the source. Calls follow the shape of the dose curve; as a rule, active = well fitted cell-killing curve with a large enough effect; inconclusive = small, poorly fitted or top-dose-only effect; inactive = no such curve, though single readings can be large or run the other way.
Potency is read from the fitted curve at half-maximal effect.

The test can be described thus: qHTS of pediatric cancer cell lines to identify multiple opportunities for drug repurposing: Primary screen for NB-EBc1 cells (AID 1347095).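 As to activity change, negative = cytotoxic: plate controls were DMSO neutral control for no effect and bortezomib for full effect.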 The settings on record: NB-EBc1 neuroblastoma viability, CellTiter-Glo luminescence, 48 h; series mostly up to 46 µM; activity change, negative = cytotoxic: at the top concentration. The essentials: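 500-1,000 cells/well; 5 h pre-incubation 37 °C/5% CO2; compound pinned; 48 h; CellTiter-Glo, 15 min RT; luminescence. MIPE 11-pt from 0.78 nM, NPC 8-pt from 0.59 nM final. Bortezomib 2.3 µM final as positive control.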
As for `CCCOc1ccc2nc(NC(=O)OC)[nH]c2c1`, the Potency is 1 nM (active).
Consider `CCc1nc(N)nc(N)c1-c1ccc(Cl)cc1`, for which the Potency was 2.66 µM (active) and 5.26 µM (active).
Same read-out and setting: the result for `Cc1ncc([N+](=O)[O-])n1CC(C)O` (stereo not drawn) reads “inactive”.
For the compound `O=c1oc2cc(O)ccc2s1`, the “activity change, negative = cytotoxic” value is 9.67% (inactive).
As to `CCOC(=O)C1=C[C@@H](OC(CC)CC)[C@H](NC(C)=O)[C@@H](N)C1`, the “activity change, negative = cytotoxic” value was 0.104% (inactive).
For `CN(C)C(=O)[C@H](O)[C@H](Cc1ccccc1)NC(=O)c1cc2cc(Cl)ccc2[nH]1`, the Potency was 3320 nM (active).
For `Cc1cccc(-c2[nH]ncc2-c2ccc3ncccc3n2)n1`, the “activity change, negative = cytotoxic” value is 13.2% (inactive).
On to `Cc1nccn1CC1CCc2c(c3ccccc3n2C)C1=O` (stereo not drawn), for which the Potency result was “inactive”.
Same read-out and setting: the result for `N=C(N=C(N)N)N1CCOCC1` reads “inactive”.
For `CCC(C)(Oc1ccc(C2(c3ccc(OC(C)(CC)C(=O)O)cc3)CCCCC2)cc1)C(=O)O` (stereo not drawn), the “activity change, negative = cytotoxic” value is 11.8% (inactive).
As to `Cc1nc(-c2ccc(OCC(C)C)c(C#N)c2)sc1C(=O)O`, the Potency entry is “inactive”.
Consider `Cn1c(NCCN(CCO)CCCc2ccc([N+](=O)[O-])cc2)cc(=O)n(C)c1=O`, for which the “activity change, negative = cytotoxic” value was 12.2% (inactive).
On the same count and under the same terms, the result for `Cc1c(OCC(F)(F)F)ccnc1CS(=O)c1nc2ccccc2[nH]1` (stereo not drawn) reads 12.1% (inactive).
In the case of `S=c1nc[nH]c2nc[nH]c12`, the Potency was 531 nM (active) and 1.66 µM (active).
The same measure, in the same setting: the result for `CN(C)[C@@H](CCOc1cccc2ccccc12)c1ccccc1` reads “inactive”.
Consider `O=C1c2c(O)cc(O)cc2OC(c2ccc(O)c(O)c2)C1O` (stereo not drawn), for which the “activity change, negative = cytotoxic” value was -14.7% (inactive).
For `C[C@H](Cn1cnc2c(N)ncnc21)OCP(=O)(O)O`, the “activity change, negative = cytotoxic” value was 20.5% (inactive).
Turning to `O=C(NC(Cc1cc(=O)[nH]c2ccccc12)C(=O)O)c1ccc(Cl)cc1` (stereo not drawn), the Potency result was “inactive”.
